Experimental findings from PubChem BioAssay (NCATS) are described below.

The structures appear in SMILES notation. Inconclusive results are not listed. The list shows a part of the results. Activity calls are given as the source filed them. The call rests on the fitted dose curve; in most records, active means well fitted curve in the direction sought with a large enough effect; inconclusive means small, poorly fitted or top-dose-only effect, or another doubt; inactive means no such curve, though single readings can be large; an effect the other way counts as inactive or inconclusive.
On the % scale 0 is the no-effect control and ±100 the full control effect; potency means the concentration at half of the fitted maximal effect.

Sequence of Vitamin D3 receptor (Homo sapiens) (P11473 whole entry, looked up, the tested form may be a part): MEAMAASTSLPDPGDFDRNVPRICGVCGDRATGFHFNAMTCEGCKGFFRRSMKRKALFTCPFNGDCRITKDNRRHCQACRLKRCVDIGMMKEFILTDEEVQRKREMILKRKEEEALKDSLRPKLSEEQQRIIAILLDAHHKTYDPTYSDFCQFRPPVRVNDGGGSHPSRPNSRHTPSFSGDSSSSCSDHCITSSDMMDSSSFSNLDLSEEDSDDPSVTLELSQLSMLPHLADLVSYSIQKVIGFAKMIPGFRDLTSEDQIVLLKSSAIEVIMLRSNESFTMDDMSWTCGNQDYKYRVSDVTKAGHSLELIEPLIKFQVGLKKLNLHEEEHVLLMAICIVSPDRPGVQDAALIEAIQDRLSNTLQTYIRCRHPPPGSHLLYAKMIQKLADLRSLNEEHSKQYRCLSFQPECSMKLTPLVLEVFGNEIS

Test system in the first test: not listed separately
As to the kind of experiment: qHTS for Inhibitors of the vitamin D receptor (VDR): Hit Validation using a Texas Red Assay (AID 602201). The note with it: VDR coregulator binding, Texas Red fluorescence polarization, agonist-bound VDR ligand-binding domain; series mostly up to 57.1 µM; activity, negative = inhibition: at the top concentration. The method in brief: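 Fluorescence polarization with 1.5 uM VDR-LBD, LG19078 and 7 nM Texas Red (final). After 2 hours at ambient temperature, read at Ex 595 nm/Em 615 nm.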
For orientation: Quantitative high-throughput screening tests each substance at several concentrations.
On to `O=[N+]([O-])c1ccc(C2=Nn3c(Cn4nnc5ccccc54)nnc3SC2)cc1`, for which the Potency is 25.1 µM (active).

For the molecule `C#CCOc1ccc(/C=C2/C(=O)ON=C2C)cc1Br`, the “activity, negative = inhibition” value was -6.49% (inactive).

On to `O=c1[nH]c(/C=C\c2cccc(Cl)c2)nc(O)c1[N+](=O)[O-]`, for which the “activity, negative = inhibition” value was -5.64% (inactive).

On to `N#Cc1ccc(/C=C/C(=O)c2cccnc2)cc1`, for which the “activity, negative = inhibition” value was -11.7% (inactive).

Regarding `O=C(/C=C/c1cccnc1)c1ccc([N+](=O)[O-])cc1`, the Potency was 3.16 µM (active).

In the case of `COc1cccc(C(=O)C(C#N)=C(SC)SC)c1`, the “activity, negative = inhibition” value was -13.3% (inactive).

For the molecule `COc1ccc(OCc2nnc3n2N=C(c2ccccc2)C(CC(=O)O)S3)cc1` (stereo not drawn), the Potency is 3.16 µM (active).

As for `CCOc1ccc(Cl)cc1/C=C1/C(=O)ON=C1C`, the Potency was 7.94 µM (active).

As to `COc1ccc(C(Nc2cc(C)ccn2)c2ccc3ccc(C)nc3c2O)cc1` (stereo not drawn), the Potency is 14.1 µM (active).

Turning to `O=C1Nc2ccccc2/C1=C/C(=O)c1cccs1`, the Potency was 28.2 µM (active).

For the molecule `COCCN(CC(=O)NC1CCCCC1)C(=O)/C=C/C(=O)c1ccc(OC)cc1O`, the “activity, negative = inhibition” value was -21% (inactive).

For the molecule `O=C(/C=C/c1ccnc2ccccc12)c1cccs1`, the Potency was 28.2 µM (active).

On to `CN1CCN(C(=S)C(=O)Nc2ccc(Br)cc2)CC1`, for which the Potency was 17.8 µM (active).

With `CC(=O)N1CC[n+]2c(-c3ccc([N+](=O)[O-])cc3)csc21`, the Potency is 7.08 µM (active).

As for `CCCNC(=O)c1nnsc1S(=O)c1ccc(Cl)cc1` (stereo not drawn), the Potency was 3.16 µM (active).

On to `CS(=O)(=O)c1nc(-c2ccccc2)cc(C(F)(F)F)n1`, for which the Potency is 10 µM (active).

On to `O=C1C(=O)c2c(C(=O)c3ccccc3)coc2-c2ccccc21`, for which the “activity, negative = inhibition” value is -19.7% (inactive).

On to `Cc1c(C(=O)Nc2nc(-c3ccccn3)cs2)oc2ccccc12`, for which the “activity, negative = inhibition” value was 5.73% (inactive).

With `Cc1nc(NC(=O)c2ccc(Cl)cc2)sc1Cc1ccc2c(c1)OCO2`, the “activity, negative = inhibition” value is -10.2% (inactive).

Consider `Cc1cc(C)nc(S/C=C/C(=O)c2ccccc2F)n1`, for which the Potency is 7.94 µM (active).

Regarding `O=[S@]1Oc2ccccc2-c2ccccc21`, the “activity, negative = inhibition” value was -14.3% (inactive).

On to `O=C(O)CSc1cc(NS(=O)(=O)c2cccc([N+](=O)[O-])c2)c2ccccc2c1O`, for which the Potency was 2.82 µM (active).

Turning to `[O-]/[N+](=C/c1ccc(F)cc1)c1ccc(Cl)cc1`, the “activity, negative = inhibition” value was -6.68% (inactive).

As to `CN1CCN(C(=O)c2sc(=S)n(-c3ccccc3)c2N)CC1`, the “activity, negative = inhibition” value is -19.6% (inactive).

Take `CCN(CC)S(=O)(=O)c1ccc(O)c(NS(=O)(=O)c2ccccc2F)c1`: the “activity, negative = inhibition” value is -16.8% (inactive).

As to `CCOc1ccc(C(=O)CC(C(=O)O)N2CCCCC2)cc1` (stereo not drawn), the “activity, negative = inhibition” value is -4.98% (inactive).

`CCOC(=O)/C(=C\c1cccc(O)c1)c1nc2sc(C)c(C)c2c(=O)[nH]1`: the “activity, negative = inhibition” value was -7.53% (inactive).

`CCOC(=O)c1c(-c2ccccc2)csc1NC(=O)c1nc(S(=O)(=O)CC)ncc1Cl`: the Potency is 3.55 µM (active).

Regarding `COc1cc(/C=C2\C(=O)ON=C2c2ccc(Cl)cc2)ccc1O`, the Potency is 3.55 µM (active).

For the molecule `Nc1c(N2CCCC2)cc(Cl)c2nonc12`, the Potency is 3.98 µM (active).

With `O=C(Oc1ccccc1/C=C\C(=O)c1cc2ccccc2o1)c1ccccc1`, the Potency was 8.91 µM (active).

As to `c1ccc(-c2ccc(C3=Nn4c(Cn5nnc6ccccc65)nnc4SC3)cc2)cc1`, the Potency is 22.4 µM (active).

For the molecule `CC(C)CN1C(=O)/C(=C(/C#N)C(=O)NC2CCCCC2)c2ccccc21`, the Potency is 3.55 µM (active).

On to `CN(C)c1ccc(C=Nc2ccc(N(C)C)cc2)cc1`, for which the Potency is 17.8 µM (active).

With `Cc1cccc2c1N(Cc1ccccc1OCCC(C)C)C(=O)C2=O`, the Potency was 12.6 µM (active).

In the case of `C#CCOc1c(Cl)cc(/C=C2/C(=O)ON=C2C)cc1OCC`, the Potency is 15.8 µM (active).

Take `Cc1cc(C)nc(S/C=C/C(=O)c2ccccc2)n1`: the Potency was 14.1 µM (active).

With `NC(=O)COc1ccc(C(=O)/C=C2/C(=O)Nc3ccccc32)cc1`, the “activity, negative = inhibition” value is -0.867% (inactive).

`Cc1ccc(O)c(NC(=O)CCS(=O)(=O)c2nc(-c3ccc4c(c3)OCO4)cc(C(F)(F)F)n2)c1`: the Potency was 28.2 µM (active).

A further test concerns the target Vitamin D3 receptor (Homo sapiens) (UniProt P11473). The test can be described thus: qHTS for Inhibitors of the vitamin D receptor (VDR): Hit Validation using a Beta-Lactamase Assay (AID 602202). To be noted: VDR beta-lactamase reporter cells, FRET ratio, cells co-treated with VDR agonist LG190178; series mostly up to 46.1 µM; activity change, negative = inhibition: at the top concentration. In short, it runs like this: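 Stably transfected HEK293 cells expressing VDR-GAL4 DNA-binding domain fusion with UAS-driven beta-lactamase reporter, activated by agonist LG190178; compounds incubated 18 h, then FRET beta-lactam substrate 2 h; cleaved substrate read at 447 nm emission.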
For `COc1ccc(OCc2nnc3n2N=C(c2ccccc2)C(CC(=O)O)S3)cc1` (stereo not drawn), the “activity change, negative = inhibition” value is -3.35% (inactive).

In the case of `CC(=O)N1CC[n+]2c(-c3ccc([N+](=O)[O-])cc3)csc21`, the “activity change, negative = inhibition” value is -6.86% (inactive).

For `Cc1cc(C)nc(S/C=C/C(=O)c2ccccc2)n1`, the Potency is 3.26 µM (active).

Turning to `Cc1ccc(O)c(NC(=O)CCS(=O)(=O)c2nc(-c3ccc4c(c3)OCO4)cc(C(F)(F)F)n2)c1`, the Potency is 23.1 µM (active).
